Source: PubChem BioAssay (several laboratories)
HER2 expr 66K – inhibitors of human Her2 kinase expression. P04626. SKBR-3 HER2 protein level, AlphaScreen, 18-24 h; active compounds read low. HER2 level % of control, % at 10 µM. 65,000 compounds, 0.69% hits. AID 645;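 active = HER2 level under 5% of the carrier-only control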;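 note: 100% = DMSO carrier and 0% = 500 nM PU-H71 HSP90 inhibitor; lower value means stronger loss of Her2 protein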
JNK3 blocker – inhibitors of human JNK3 kinase; P53779; purified JNK3 kinase activity, HTS; inhibition, % at 8 µM; 60,000 compounds, 0.61% hits; in the data active = inhibition above about 17%;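 note: 0% = DMSO and 100% = reference inhibitor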
PKA inh – PKA (human) kinase inhibition; PKA Kemptide phosphorylation, Kinase-Glo ATP luminescence; AID 524; 65,000 compounds, 0.1% hits; inhibition, % at 6 µM; P17612;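 active = inhibition above the screen-wide mean inhibition plus 3 SD, cut at about 21% in these data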
SKBR3 24h inh – SK-BR-3 proliferation inhibitors. SK-BR-3 viability, CellTiter-Glo ATP luminescence, 24 h; active compounds read low. viability, % at 10 µM. 41,000 compounds, 0.47% hits. AID 847;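 active = viability at or below the median of all test compounds minus 3 SD, in both replicates if run twice, cut at about 45% in these data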;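 note: 100% = median untreated cell wells and 0% = median positive control drug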
ROCK2 blocker – ROCK2 (human) kinase inhibition. O75116. 60,000 compounds, 0.35% hits. purified ROCK2, Kinase-Glo ATP depletion luminescence. AID 604. inhibition, % at 6 µM;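 active = inhibition above the screen-wide mean inhibition plus 3 SD, cut at about 18% in these data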;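 note: plate controls were DMSO wells for no effect and Y-27632 control wells after no-enzyme background subtraction for full effect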
* = called active by the depositor; nt = not tested or not shown. Compounds with a hit are over-represented: about 1.5% of the library has one in this group of screens.

SMILES | HER2 expr 66K | JNK3 blocker | PKA inh | SKBR3 24h inh | ROCK2 blocker
C[C@H]1CCC[C@H](O)CCCCCc2cc(O)cc(O)c2C(=O)O1 | -10* | 3 | 3 | nt | 4
C=CCn1c(O)c(C(CC)=Nc2ccccc2NC(C)=O)c(=O)[nH]c1=O | 111 | 7 | -3 | 117 | 3
O/N=C/c1c[nH]c2ccccc12 | 98 | 5 | 64* | 96 | 82*
Cc1c(C(=O)N2CCC3(CC2)OCCO3)sc2ncnc(N3CCN(c4ccccn4)CC3)c12 | 84 | -4 | 5 | 38* | 1
C[C@H]1CCC[C@@H](O)CCC/C=C/c2cc(O)cc(O)c2C(=O)O1 | -14* | nt | 3 | 92 | nt
CCOC(=O)c1cc2c(cn1)[nH]c1ccccc12 | 94 | -7 | -12 | 95 | -9
C=CCn1c(O)c(C(CC)=NCc2cc(OC)cc(OC)c2)c(=O)[nH]c1=O | 91 | 5 | 13 | 34* | 3
Nc1c(C(=O)NC2CCCC2)c2nc3ccccc3nc2n1CC1CCCO1 (configuration not stated) | -28* | 1 | -12 | 115 | 0
C=CCN(CC=C)Cc1c[nH]c2ccccc12 | 23 | 0 | 4 | 27* | 2
C[C@H]1CCC/C=C/C2C[C@H](O)CC2[C@H](O)/C=C/C(=O)O1 (some centres not stated) | 94 | 14 | -2 | 100 | 3
Clc1ccc(COC(Cn2ccnc2)c2ccc(Cl)cc2Cl)cc1 (configuration not stated) | -15* | 5 | -11 | 103 | -11
Cc1cc(N2C(=O)C3CCCN3C2c2ccccc2)no1 (configuration not stated) | 81 | -1 | 0 | 85 | 1
C=CCn1c(O)c(C(CC)=NCCCO)c(=O)[nH]c1=O | 140 | 0 | 10 | 44* | 1
CC1(C)CC(=O)C=C(NCCN2CCN(C(=O)Cc3ccc(Cl)cc3)CC2)C1 | 99 | 0 | 7 | 91 | 8
Nc1nnc(CCN2CCCCC2)s1 | 146 | 2 | 7 | nt | 6
CCCCN1C(=O)NC(=O)C2(Cc3c(nc4c(C)cccn4c3=O)N3CCc4ccccc4C32)C1=O (configuration not stated) | 1.2* | -2 | -10 | 121 | -5
CCC1(c2ccccc2)C(=O)N(COC)C(=O)N(COC)C1=O | 66 | -1 | 11 | nt | 5
COc1ccc2c(c1OC)C(=O)OC2c1c(O)n(Cc2ccc(F)cc2)c(=O)[nH]c1=O (configuration not stated) | 71 | 4 | 0 | 94 | -1
CCn1nc(-c2ccccc2)nc2c(=O)n(C)c(=O)nc1-2 | -14* | 55* | 4 | 38* | 72*
CCCCn1c(O)c(C(CC)=NCc2ccc3c(c2)OCO3)c(=O)[nH]c1=O | 101 | 0 | 3 | 90 | 0
Cn1c(=O)n(CC(=O)N2CCC3(CC2)OCCO3)c(=O)c2ccccc21 | 75 | 2 | 2 | 71 | 0
Cn1c(O)c(C=NC2CCN(Cc3ccccc3)CC2)c(=O)n(C)c1=O | 118 | -1 | 4 | 86 | -4
O=C(CCCCCn1c(=S)[nH]c2ccccc2c1=O)N1CCC2(CC1)OCCO2 | 111 | 28* | -2 | nt | -12
CCCCn1c(O)c(C(C)=NC(Cc2c[nH]c3ccccc23)C(=O)OC)c(=O)[nH]c1=O (configuration not stated) | 97 | 3 | 11 | 86 | 6
